# Measurements: the supplement of paper PMC6555819
# Tested on: RARb:RXRa (NR concentration 270 nM, RXRa partner concentration 90 nM)
# Experiment: PBM binding z-score (relative to random genomic background probes); higher = stronger binding; sequences stand for … in GC…GCGATTGACAGCGTAGAATGAAGG
# How it was run: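 Custom Agilent 4×180K protein-binding microarrays carried double-stranded probes. Their 34-nt variable regions held direct-repeat seeds, single-nucleotide variants, half-site ablations and random human genomic background sequences. Arrays were incubated 1 h with ligand-free nuclear receptor dimers in PBS pH 7.4, 2% milk, 0.02% Triton X-100, 1 mM DTT, 0.2 mg/mL BSA and 0.4 mg/ml salmon testes DNA. Antibodies against each partner (one per run) detected binding, and scanned fluorescence was regression-normalized. Binding z-scores use random background probes as reference.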
row,Sequence,PBM binding z-score
1,CTATGTAGGTTAAGGGGGTTATTCAGTTTGAAAG,2.24
2,TCGAGTAGGTTACGGAGGCATTCAGGGATGAAGA,0.731
3,CTATGTAGGTTAAGCGGGTCATTCAGTTTGAAAG,2.16
4,CGATGTAGGTTAAGGGGGTCATTCAGTTTGAAAG,3.65
5,CTATGTAGGTTAAGGGGGCCATTCAGTTTGAAAG,1.94
6,CTATGCAGGTTAAGGGGGTCATTCAGTTTGAAAG,3.52
7,TCGAGTAGGTTACTGGGGCATTCAGGGATGAAGA,1.08
8,CCGACTAGGTTACGAGGGGGCATTCAGTGCGAAT,2.02
9,CCGAGTAGGTTACGAGGGGGCATTCGGTGCGAAT,2.22
10,TCGAGTAGGTTACGGGGGCATTCAGGGATGAAGA,2.61
11,TCGAGTAGGTTACGGGGGCATTAAGGGATGAAGA,2.59
12,CAATGTAGGTTAAGGGGGTCATTCAGTTTGAAAG,3.72
13,CTATGTAGGTTAATGGGGTCATTCAGTTTGAAAG,3.3
14,CCGAGTAGGTTACGAGGCGGCATTCAGTGCGAAT,0.768
15,CCGAGTAGGTTACGAGGGCGCATTCAGTGCGAAT,1.29
16,CTATGTAGGTGAAGGGGGTCATTCAGTTTGAAAG,3.52
17,TCTAGTAGGTTACGGGGGCATTCAGGGATGAAGA,3.21
18,CCGAGTAAGTTACGAGGGGGCATTCAGTGCGAAT,1.09
19,CTATGTAGGGTAAGGGGGTCATTCAGTTTGAAAG,3.72
20,CTATGTAGGTTAAAGGGGTCATTCAGTTTGAAAG,3.87

row,Sequence,PBM binding z-score
1,CTCTGTAGGTTAAGGGGGTCATTCAGTTTGAAAG,3.6
2,TCGAGTAGGTTACGGGGGCATTGAGGGATGAAGA,2.69
3,CCGAGTAGGTAACGAGGGGGCATTCAGTGCGAAT,1.31
4,CTATTTAGGTTAAGGGGGTCATTCAGTTTGAAAG,3.71
5,CTATGTAGGTTCAGGGGGTCATTCAGTTTGAAAG,3.59
6,TCGAGTAGGTTACGGGCGCATTCAGGGATGAAGA,0.68
7,CTATGTACGTTAAGGGGGTCATTCAGTTTGAAAG,3.45
8,CCGAGTAGGTTCCGAGGGGGCATTCAGTGCGAAT,1.3
9,CTATGTAGGTTAAGGGGGTCATTTAGTTTGAAAG,3.51
10,CCGATTAGGTTACGAGGGGGCATTCAGTGCGAAT,2.49
11,CTATGTAGGTTAACGGGGTCATTCAGTTTGAAAG,3.57
12,TCGAGTAGGTTACGGGGGCATCCAGGGATGAAGA,2.46
13,CCGAGTAGGTTATGAGGGGGCATTCAGTGCGAAT,2.06
14,CCGAGTAGGTCACGAGGGGGCATTCAGTGCGAAT,4.58
15,TCGAGTAGGTTACGCGGGCATTCAGGGATGAAGA,0.946
16,CCGCGTAGGTTACGAGGGGGCATTCAGTGCGAAT,2.14
17,CTATGTAGGTTAAGGGGTTCATTCAGTTTGAAAG,1.82
18,CCGAGTAGGTTACGATGGGGCATTCAGTGCGAAT,1.03
19,TCGAGTAGGTTACGGGGTCATTCAGGGATGAAGA,3.87
